# Records with an inconclusive call do not appear. Active and inactive are the calls of the source. How the source made its calls, unless noted: active means hit-call score of the fitted dose curve at least 0.9, where 1 is the maximum; inconclusive means response in the unintended direction; inactive means score below 0.9.
# What was measured:
# [1] = molecular target: Estrogen receptor beta (Homo sapiens) (UniProt Q92731); test: OT_ER_ERbERb_1440: Odyssey Thera (OT) 24-hour HEK293T Protein-Complementation Assay for Estrogen Receptor-beta/-beta Homodimer (AID 2283380);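 further: fluorescence gain from ER beta LBD homodimer complementation read by laser scanning cytometry; scored as signal increase over DMSO baseline for both agonists and antagonists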
# Estrogen receptor beta (Homo sapiens), sequence (Q92731 whole entry, looked up, the tested form may be a part): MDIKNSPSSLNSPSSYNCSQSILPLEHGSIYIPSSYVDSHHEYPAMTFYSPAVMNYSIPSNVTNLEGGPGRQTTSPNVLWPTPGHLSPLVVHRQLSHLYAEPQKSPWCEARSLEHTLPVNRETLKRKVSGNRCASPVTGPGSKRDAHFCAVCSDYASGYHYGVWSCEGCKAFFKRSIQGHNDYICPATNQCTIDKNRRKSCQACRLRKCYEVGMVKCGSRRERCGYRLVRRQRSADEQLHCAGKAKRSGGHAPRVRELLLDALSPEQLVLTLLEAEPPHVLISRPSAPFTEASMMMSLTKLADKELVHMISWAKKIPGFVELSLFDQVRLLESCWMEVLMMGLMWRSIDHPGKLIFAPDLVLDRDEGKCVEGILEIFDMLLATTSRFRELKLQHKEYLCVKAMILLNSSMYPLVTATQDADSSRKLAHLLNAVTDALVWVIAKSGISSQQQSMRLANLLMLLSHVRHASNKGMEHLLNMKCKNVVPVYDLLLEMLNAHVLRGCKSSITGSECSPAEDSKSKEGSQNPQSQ
# In short: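 HEK293T cells stably expressing human ER-beta LBD (aa 310-547) PCA homodimer pair, dosed 24 h; formaldehyde-fixed, Draq5-stained. Readout: increase in nuclear (agonist) or nuclear plus cytoplasmic (antagonist) fluorescence intensity versus DMSO, gain-of-signal fitting.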
# [2] = molecular target: Estrogen receptor (Homo sapiens) (UniProt P03372); test: OT_ERa_GFPERaERE_0480: Odyssey Thera (OT) 8-hour HeLa Transcription Induction Assay for Estrogen Receptor (AID 2283381; active means hit-call score of the fitted dose curve at least 0.9, where 1 is the maximum; inactive means score below 0.9)
# Estrogen receptor (Homo sapiens), sequence (P03372 whole entry, looked up): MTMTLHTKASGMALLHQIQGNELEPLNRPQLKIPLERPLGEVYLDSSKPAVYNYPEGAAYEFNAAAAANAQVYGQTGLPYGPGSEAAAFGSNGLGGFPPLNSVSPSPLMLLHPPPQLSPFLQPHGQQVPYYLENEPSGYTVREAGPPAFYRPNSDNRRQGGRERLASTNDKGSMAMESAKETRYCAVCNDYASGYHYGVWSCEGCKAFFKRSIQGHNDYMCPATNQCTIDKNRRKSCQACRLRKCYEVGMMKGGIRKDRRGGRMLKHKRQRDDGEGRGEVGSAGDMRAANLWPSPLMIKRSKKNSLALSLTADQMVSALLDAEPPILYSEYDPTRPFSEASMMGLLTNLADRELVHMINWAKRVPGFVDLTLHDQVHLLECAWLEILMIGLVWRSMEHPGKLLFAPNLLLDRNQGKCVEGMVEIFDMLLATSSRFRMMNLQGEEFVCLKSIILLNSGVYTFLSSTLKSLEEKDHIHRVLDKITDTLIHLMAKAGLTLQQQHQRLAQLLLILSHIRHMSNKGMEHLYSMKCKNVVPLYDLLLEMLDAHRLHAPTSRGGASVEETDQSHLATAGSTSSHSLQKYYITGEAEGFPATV
# In short: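 Fluorescent reporter signal, imaged by microscopy and scored with image-analysis algorithms, was taken 8 h after chemical dosing of HeLa cells; activity was fitted upward relative to DMSO.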
# [3] = molecular target: Estrogen receptor (Homo sapiens) (UniProt P03372); test: OT_ERa_GFPERaERE_0120: Odyssey Thera (OT) 2-hour HeLa Transcription Induction Assay for Estrogen Receptor (AID 2283382)
# In short: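 HeLa, 384-well, 2 h chemical exposure; GFP reporter induction (ERE), fluorescence microscopy; high content image analysis; positive fitting direction vs DMSO.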
# [4] = molecular target: Bile acid receptor (Homo sapiens) (UniProt Q96RI1); test: OT_FXR_FXRSRC1_0480: Odyssey Thera (OT) 8-hour HEK293T Protein-Complementation Assay for Farnesoid X receptor/SRC-1 Co-activator (AID 2283383)
# Bile acid receptor (Homo sapiens), sequence (Q96RI1 whole entry, looked up, the tested form may be a part): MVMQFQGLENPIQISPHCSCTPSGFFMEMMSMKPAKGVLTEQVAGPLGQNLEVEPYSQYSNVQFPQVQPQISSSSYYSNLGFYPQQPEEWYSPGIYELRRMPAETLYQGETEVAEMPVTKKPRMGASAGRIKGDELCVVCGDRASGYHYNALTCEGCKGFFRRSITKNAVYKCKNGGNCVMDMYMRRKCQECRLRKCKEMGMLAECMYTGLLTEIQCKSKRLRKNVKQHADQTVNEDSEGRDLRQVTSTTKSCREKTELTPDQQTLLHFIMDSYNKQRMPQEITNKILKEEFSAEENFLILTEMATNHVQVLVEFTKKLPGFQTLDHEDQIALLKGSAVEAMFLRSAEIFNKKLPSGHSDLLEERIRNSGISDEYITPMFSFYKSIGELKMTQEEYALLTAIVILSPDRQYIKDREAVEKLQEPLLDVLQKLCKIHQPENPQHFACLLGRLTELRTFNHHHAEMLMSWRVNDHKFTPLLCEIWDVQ
# In short: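 Human kidney HEK293T cells carried FXR/SRC-1 fragment-complementation constructs. Compounds were added and incubated 8 h. Reporter reassembly upon receptor–co-activator interaction was then quantified by fluorescence, with curves fitted in the positive direction relative to DMSO.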
# [5] = molecular target: Retinoic acid receptor RXR-alpha (Homo sapiens) (UniProt P19793); test: OT_NURR1_NURR1RXRa_0480: Odyssey Thera (OT) 8-hour HEK293T Protein Complementation Assay for Nurr1/retinoid X receptor (RXR) (AID 2283385)
# Retinoic acid receptor RXR-alpha (Homo sapiens), sequence (P19793 whole entry, looked up, the tested form may be a part): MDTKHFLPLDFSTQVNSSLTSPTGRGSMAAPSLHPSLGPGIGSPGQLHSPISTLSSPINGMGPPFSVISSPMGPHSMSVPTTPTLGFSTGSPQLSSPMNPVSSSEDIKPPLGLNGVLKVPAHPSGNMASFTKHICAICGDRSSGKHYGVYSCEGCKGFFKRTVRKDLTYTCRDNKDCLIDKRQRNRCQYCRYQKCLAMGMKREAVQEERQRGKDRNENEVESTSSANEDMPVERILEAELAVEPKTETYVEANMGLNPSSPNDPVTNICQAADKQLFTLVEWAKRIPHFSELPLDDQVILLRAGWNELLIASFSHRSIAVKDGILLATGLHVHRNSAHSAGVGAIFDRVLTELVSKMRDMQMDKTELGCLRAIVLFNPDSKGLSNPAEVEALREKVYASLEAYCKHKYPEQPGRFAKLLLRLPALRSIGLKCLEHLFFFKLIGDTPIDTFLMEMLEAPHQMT
# In short: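 8 h compound exposure, HEK293T; Nurr1/RXRα fragment complementation; fluorescence intensity; positive fitting direction vs DMSO baseline.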
# [6] = molecular target: Retinoic acid receptor RXR-alpha (Homo sapiens) (UniProt P19793); test: OT_NURR1_NURR1RXRa_1440: Odyssey Thera (OT) 24-hour HEK293T Protein Complementation Assay for Nurr1/retinoid X receptor (RXR) (AID 2283386)
# In short: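 Interaction of Nurr1 with RXRα brings fused reporter fragments together in human HEK293T cells, restoring a functional reporter. Fluorescence intensity is measured 24 h after chemical treatment, and values are analysed in the positive direction against DMSO.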
# [7] = molecular target: Peroxisome proliferator-activated receptor gamma (Homo sapiens) (UniProt P37231); test: OT_PPARg_PPARgSRC1_0480: Odyssey Thera (OT) 8-hour Protein-Complementation Assay for Peroxisome Proliferator-activated Receptor Gamma / SRC-1 Co-activator (AID 2283387);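 further: nuclear to cytoplasmic split Venus YFP fluorescence ratio reporting PPARg SRC-1 interaction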
# Peroxisome proliferator-activated receptor gamma (Homo sapiens), sequence (P37231 whole entry, looked up, the tested form may be a part): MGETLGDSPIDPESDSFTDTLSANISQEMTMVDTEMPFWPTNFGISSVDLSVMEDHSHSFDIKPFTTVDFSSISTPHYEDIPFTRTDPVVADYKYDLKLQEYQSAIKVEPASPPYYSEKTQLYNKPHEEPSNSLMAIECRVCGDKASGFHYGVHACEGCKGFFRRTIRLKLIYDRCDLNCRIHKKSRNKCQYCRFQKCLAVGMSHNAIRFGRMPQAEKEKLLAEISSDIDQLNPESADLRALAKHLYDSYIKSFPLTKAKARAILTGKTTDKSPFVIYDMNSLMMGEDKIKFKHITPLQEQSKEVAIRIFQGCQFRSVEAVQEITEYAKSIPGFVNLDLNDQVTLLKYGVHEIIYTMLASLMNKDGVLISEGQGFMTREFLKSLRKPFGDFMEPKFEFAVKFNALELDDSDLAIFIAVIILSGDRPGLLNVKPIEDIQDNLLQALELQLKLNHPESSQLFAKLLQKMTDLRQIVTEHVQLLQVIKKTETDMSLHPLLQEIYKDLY
# In short: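 Protein-fragment complementation in HEK293T: Venus YFP halves (residues 1-158, 159-239, mutated to IFP1/IFP2) fused to PPARg/SRC-1. 8 h exposure; N/C ratio at 488 nm; DMSO negative control.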
# [8] = molecular target: Peroxisome proliferator-activated receptor gamma (Homo sapiens) (UniProt P37231); test: OT_PPARg_PPARgSRC1_1440: Odyssey Thera (OT) 24-hour Protein-Complementation Assay for Peroxisome Proliferator-activated Receptor Gamma/ SRC-1 Co-activator (AID 2283388);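 further: nuclear to cytoplasmic ratio of reconstituted Venus YFP fluorescence in fixed imaged cells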
# In short: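 Protein-fragment complementation between PPARg and coactivator SRC-1 was measured by fluorescence imaging in transiently transfected HEK293T cells after 24 h treatment. Signal was quantified as N/C ratio in the 488 nm channel, with DMSO as negative control.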
# [9] = molecular target: Bile acid receptor (Homo sapiens) (UniProt Q96RI1); test: OT_FXR_FXRSRC1_1440: Odyssey Thera (OT) 24-hour HEK293T Protein-Complementation Assay for Farnesoid X receptor/SRC-1 Co-activator (AID 2283384)
# In short: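 Compounds are applied to human kidney HEK293T cells expressing bait and prey fused to reporter protein fragments; after 24 h, reconstituted reporter fluorescence is measured. Activity is fitted as signal gain over DMSO.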
# [10] = molecular target: Agonist Androgen Response Element (ARE), AR (gene 367) (UniProt P10275); test: OT_AR_ARELUC_AG_1440: Odyssey Thera (OT) 24-hour CHO-K1 Luciferase Assay for Agonist Androgen Response Element (ARE) (AID 2283379)
# Agonist Androgen Response Element (ARE), AR (gene 367), sequence (P10275 whole entry, looked up): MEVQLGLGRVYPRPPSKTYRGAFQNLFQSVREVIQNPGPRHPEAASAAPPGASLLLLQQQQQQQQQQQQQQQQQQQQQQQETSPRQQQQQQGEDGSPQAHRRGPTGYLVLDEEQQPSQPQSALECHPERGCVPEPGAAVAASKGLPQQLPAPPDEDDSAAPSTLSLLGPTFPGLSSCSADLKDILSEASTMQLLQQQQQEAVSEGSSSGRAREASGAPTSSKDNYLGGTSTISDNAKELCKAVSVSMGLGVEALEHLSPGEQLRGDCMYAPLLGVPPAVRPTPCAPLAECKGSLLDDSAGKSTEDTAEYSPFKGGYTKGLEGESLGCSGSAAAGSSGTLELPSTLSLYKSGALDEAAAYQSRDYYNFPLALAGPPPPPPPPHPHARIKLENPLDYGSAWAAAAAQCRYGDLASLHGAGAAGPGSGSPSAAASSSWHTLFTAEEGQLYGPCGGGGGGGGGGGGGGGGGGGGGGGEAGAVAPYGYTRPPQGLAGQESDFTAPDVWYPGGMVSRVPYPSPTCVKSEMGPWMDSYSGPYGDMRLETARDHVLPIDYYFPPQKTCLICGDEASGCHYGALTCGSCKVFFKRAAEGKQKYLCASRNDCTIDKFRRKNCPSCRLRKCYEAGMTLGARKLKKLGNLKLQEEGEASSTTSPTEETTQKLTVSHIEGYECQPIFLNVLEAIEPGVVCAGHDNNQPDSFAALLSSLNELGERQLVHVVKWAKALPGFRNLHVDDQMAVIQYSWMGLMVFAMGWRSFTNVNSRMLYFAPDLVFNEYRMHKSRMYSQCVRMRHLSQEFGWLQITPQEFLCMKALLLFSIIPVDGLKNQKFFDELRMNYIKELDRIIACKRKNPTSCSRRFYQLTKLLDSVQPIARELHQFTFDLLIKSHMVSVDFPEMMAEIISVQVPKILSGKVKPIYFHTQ
# In short: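 Seed CHO-K1 cells; dose compounds for 24 h; add D-luciferin plus ATP in PBS; read luminescence. Signal increase relative to vehicle defines agonist activity, with at least 3 replicate wells per sample.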
# [11] = read-out: Tumor necrosis factor receptor superfamily member 6 (Homo sapiens) (UniProt P25445); test: LTEA_HepaRG_FAS: Life Technologies and Expression Analysis (LTEA) Assay for Fas cell surface death receptor (FAS) using HepaRG (AID 2283447; active means hit-call score of the fitted dose curve at least 0.9, where 1 is the maximum; inactive means score below 0.9); conditions: mRNA level, 48 h; actives raise or lower the signal
# In short: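 Differentiated human HepaRG cells, pre-cultured 48 h, were exposed in duplicate for 48 h to 8-point half-log concentrations (top 100 uM, 0.5% DMSO) in serum-free induction medium; FAS mRNA measured by qRT-PCR, normalized to ACTB/GAPDH/POLR2A, bidirectional fit versus DMSO.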
# [12] = read-out: Fatty acid synthase (Homo sapiens) (UniProt P49327); test: LTEA_HepaRG_FASN: Life Technologies and Expression Analysis (LTEA) Assay for Fatty Acid Synthase (FASN) using HepaRG (AID 2283448; active means hit-call score of the fitted dose curve at least 0.9, where 1 is the maximum; inactive means score below 0.9); conditions: mRNA level, 48 h; actives raise or lower the signal
# In short: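 FASN expression changes, up or down relative to 0.5% DMSO, were measured by qRT-PCR in human HepaRG cells after 48 h treatment with chemicals at eight concentrations (half-log steps from 100 uM).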
compound,measurement,setting,value
CCCCCCCCCO,outcome,[1],inactive
same,outcome,[2],inactive
same,outcome,[3],inactive
same,outcome,[4],inactive
same,outcome,[5],inactive
same,outcome,[6],inactive
same,outcome,[7],inactive
same,outcome,[8],inactive
CCCCCCCCCCCCS,outcome,[1],inactive
same,outcome,[2],inactive
same,outcome,[3],inactive
same,AC50,[5],77.6 µM (active)
same,outcome,[7],inactive
same,outcome,[8],inactive
CCC(C)(CCCC(C)C)OC(C)=O (stereo unspecified),outcome,[1],inactive
same,outcome,[2],inactive
same,outcome,[3],inactive
same,outcome,[4],inactive
same,outcome,[9],inactive
same,outcome,[5],inactive
same,outcome,[7],inactive
same,outcome,[8],inactive
CCCO,outcome,[1],inactive
same,outcome,[2],inactive
same,outcome,[3],inactive
same,outcome,[5],inactive
same,outcome,[6],inactive
same,outcome,[7],inactive
same,outcome,[8],inactive
CCCCC/C=C\C=C\C(=O)OCC,AC50,[1],12.5 µM (active)
same,AC50,[2],95.6 µM (active)
same,outcome,[3],inactive
same,AC50,[9],81 µM (active)
same,outcome,[5],inactive
same,outcome,[7],inactive
same,outcome,[8],inactive
CC(=O)OC/C=C(C)/C=C/C=C(C)/C=C/C1=C(C)CCCC1(C)C,outcome,[1],inactive
same,outcome,[2],inactive
same,outcome,[3],inactive
same,AC50,[5],27.5 µM (active)
same,outcome,[6],inactive
same,outcome,[7],inactive
same,outcome,[8],inactive
COC(=O)c1cccc(C(=O)OC)c1,AC50,[10],1.63 µM (active)
same,outcome,[1],inactive
same,outcome,[2],inactive
same,outcome,[3],inactive
same,outcome,[6],inactive
same,outcome,[7],inactive
same,outcome,[8],inactive
CCCCCC1CCC(=O)O1 (stereo unspecified),outcome,[1],inactive
same,outcome,[2],inactive
same,outcome,[3],inactive
same,outcome,[4],inactive
same,outcome,[5],inactive
same,outcome,[6],inactive
same,outcome,[7],inactive
same,outcome,[8],inactive
CCC(C)(C)C1CCC(=O)CC1,outcome,[10],inactive
same,outcome,[2],inactive
same,outcome,[3],inactive
same,outcome,[5],inactive
same,outcome,[6],inactive
same,outcome,[7],inactive
same,outcome,[8],inactive
COC(=O)c1ccc(C(=O)OC)cc1,outcome,[1],inactive
same,outcome,[2],inactive
same,outcome,[3],inactive
same,outcome,[5],inactive
same,outcome,[6],inactive
same,outcome,[7],inactive
same,outcome,[8],inactive
same,outcome,[11],inactive
same,outcome,[12],inactive
CCCCCCOc1ccc(O)cc1,outcome,[10],inactive
same,AC50,[1],12 µM (active)
same,AC50,[2],88.9 µM (active)
same,AC50,[3],69.5 µM (active)
same,outcome,[5],inactive
same,outcome,[7],inactive
same,outcome,[8],inactive
CC(=O)C1C(=O)C=C(C)OC1=O (stereo unspecified),outcome,[1],inactive
same,outcome,[2],inactive
same,outcome,[3],inactive
same,outcome,[4],inactive
same,outcome,[9],inactive
same,outcome,[5],inactive
same,outcome,[6],inactive
same,outcome,[7],inactive
same,outcome,[8],inactive
CCNC(=S)NCC,outcome,[1],inactive
same,outcome,[2],inactive
same,outcome,[3],inactive
same,outcome,[5],inactive
same,outcome,[7],inactive
same,outcome,[8],inactive
CC(CCO)CC(C)(C)C (stereo unspecified),outcome,[10],inactive
same,AC50,[1],39 µM (active)
same,outcome,[3],inactive
same,outcome,[7],inactive
same,outcome,[8],inactive

# — PubChem BioAssay (EPA / NIEHS)
